The whole screen tested about 58,000 compounds, of which about 3,400 (5.9%) were called active. This is one part of a sample in which actives are shown more often than they occur. Values without a mark were called inactive.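 How the source made its calls: active means luminescence count or its row- and column-corrected plate score outside the 99.7% band of the plate's sample wells, on either side; inactive means the rest.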

The target of this experiment is D(1A) dopamine receptor (Homo sapiens) (UniProt P21728). Kind of experiment: D1 CRE-luciferase signal change, two-sided – cell-based, HEK293 D1, dopamine EC30, D1 allosteric modulator project, primary screen (AID 641). The conditions noted are these: dopamine EC30 potentiation, at 10 µM, actives deviate in either direction.
Chain of D(1A) dopamine receptor (Homo sapiens) (P21728 whole entry, looked up): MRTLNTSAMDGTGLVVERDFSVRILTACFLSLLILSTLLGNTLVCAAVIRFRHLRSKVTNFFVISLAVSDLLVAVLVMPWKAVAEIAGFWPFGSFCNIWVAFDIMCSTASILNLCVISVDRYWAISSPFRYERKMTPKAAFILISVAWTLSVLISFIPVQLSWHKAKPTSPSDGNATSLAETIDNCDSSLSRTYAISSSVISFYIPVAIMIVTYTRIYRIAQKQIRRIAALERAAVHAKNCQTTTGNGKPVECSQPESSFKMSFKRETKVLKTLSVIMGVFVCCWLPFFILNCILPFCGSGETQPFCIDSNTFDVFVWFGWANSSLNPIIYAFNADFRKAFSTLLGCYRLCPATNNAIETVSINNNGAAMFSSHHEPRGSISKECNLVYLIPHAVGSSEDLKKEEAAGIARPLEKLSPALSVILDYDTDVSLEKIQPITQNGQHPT
With `CCn1c(Cc2ccccc2)nnc1SCC(=O)Nc1ccccc1`, the B-score was -0.326.
The result for `CC1(C)Cc2ccccc2-c2nc(CN3CCOCC3)[nH]c(=O)c21` reads 11.8 (active); that for `COc1ccc(S(=O)(=O)N2CCOCC2)cc1C(=O)Nc1nc2ccccc2s1`, -0.687.
In the case of `COc1cccc2c(=O)n(CC(=O)N3CCCCCC3)ccc12`, the B-score is 0.116.
The result for `Cc1ccccc1CN1CCN(CC(=O)NCc2ccccn2)C1=O` reads -0.577.
The result for `CCCC(=O)N(CCc1ccccc1)Cc1nc2ccccc2c(=O)[nH]1` reads 0.0641; that for `O=C(CSc1nc(-c2ccco2)cc(C(F)(F)F)n1)N1CCc2ccccc2C1`, 0.312.
In the case of `CS(=O)(=O)N1CCN(C(=O)Cc2ccccc2)CC1`, the B-score was -1.05.
In the case of `CCCSc1nc2c(c(=O)[nH]c(=O)n2C)n1CCc1ccccc1`, the B-score is 18 (active).
On to `CCOC(=O)N1CCN(C(=O)CN(c2ccc(C)c(C)c2)S(=O)(=O)c2ccccc2)CC1`, for which the B-score is -0.0191.
Turning to `CC1CCN(c2nc3c(c(=O)[nH]c(=O)n3C)n2CCCc2ccccc2)CC1`, the B-score was 3.73 (active).
The result for `COc1ccc(C(=O)Nc2ccc3c(c2)OCO3)cc1OC` reads 1.31.
Turning to `CCOc1cccc(-n2nnnc2-c2ccc(OC)cc2)c1`, the B-score was 4.33 (active).
The result for `CSC1=NCCN1C(=O)c1ccc(S(=O)(=O)N2CCOCC2)cc1` reads -0.521.
Turning to `COc1ccc(CCNC(=O)CSc2nnc(-c3cccc(F)c3)o2)cc1OC`, the B-score was 0.506.
The result for `N#C/C(=C1\CCCN1)c1nc(-c2ccccc2)cs1` reads -1.24; that for `Fc1c(F)c(C(F)(F)F)c(F)c(F)c1N1CCN(c2ccc3nnc(C(F)(F)F)n3n2)CC1`, 0.11; that for `CCCc1nc(-c2ccccc2O)n(-c2ccccc2)n1`, 8.71 (active).
The result for `CCOc1ccc2nc(NCCNS(=O)(=O)c3ccccc3)c(C#N)cc2c1` reads 0.768; that for `COc1ccc(N2CCN(CCNC(=O)CCN3C(=O)COc4ccccc43)CC2)cc1`, -0.0397.
Consider `Cc1ccc(-c2noc(CCC(N)=O)n2)cc1`, for which the B-score is -0.953.
`CCn1c2c(c3ccc(OC)cc31)CCCC2=O`: the B-score is 0.923.
The result for `CCOC(=O)c1ccn(-c2nc(-c3ccco3)cc(C(F)(F)F)n2)n1` reads -0.161.
The result for `Cc1ccc(S(=O)(=O)c2c(N)n(C)c3nc4ccccc4nc23)cc1` reads 8.84 (active); that for `Cc1ccc(S(=O)(=O)NCc2nc3ccccc3c(=O)n2N)cc1`, -0.0901.
The result for `O=C(c1ccco1)N1CCN(C(=O)C2CC(c3ccc(F)cc3)=NO2)CC1` (stereo unspecified) reads -0.404.
As for `O=C(C1CCC1)N1CCc2cc(S(=O)(=O)NCc3cccnc3)ccc21`, the B-score is 4.59 (active).
`COC(=O)c1c(NC(=O)CSc2nc3c(c(=O)n(C)c(=O)n3C)n2C(C)C)sc(C)c1C`: the B-score was 3.35.
On to `COC(=O)c1sc(NC(=O)c2csc3c2CCCC3)nc1C`, for which the B-score is 0.102.
The result for `C/C(=C\C(=O)c1cccnc1)Nc1ccc(C)c(C)c1` reads 0.381; that for `Cc1ccc(S(=O)(=O)C(C#N)c2nc3ccccc3nc2N2CCCC2)cc1C` (stereo unspecified), 0.792; that for `CCOC(=O)N1CCN(C(=O)c2cnc3n(c2=O)CCS3)CC1`, 0.461.
`Cc1ccc(N(CC(O)CN2CCCC2)S(=O)(=O)c2ccccc2)cc1` (stereo unspecified): the B-score is 0.09.
The result for `COc1ccc(CCNC(=O)C2CCCN(Cc3nc(-c4cccc(Cl)c4)oc3C)C2)cc1OC` (stereo unspecified) reads 0.204; that for `Cc1ccccc1NC(=O)c1cnn(-c2ccccc2)c1NC(=O)c1ccco1`, -0.921.
The result for `CN1C(=O)c2ccc(NC(=O)c3c(F)c(F)c(F)c(F)c3F)cc2C1=O` reads 0.371; that for `COc1ccc(-c2cc(C(F)(F)F)nc(S(C)(=O)=O)n2)cc1OC`, 6.58 (active).
Regarding `O=C(c1cccs1)N1CCN(Cc2ccc3c(c2)OCO3)CC1`, the B-score was -0.554.
`CS(=O)(=O)N(C(=O)NC(=O)NC1CCS(=O)(=O)C1)C1CCCCC1` (stereo unspecified): the B-score was -3.24 (active).
Take `O=C(NCCCNCc1ccccc1)c1ccc(/C=N/O)nc1`: the B-score is -0.581.
The result for `CCOc1cc(NC(=O)c2ccco2)c(OCC)cc1NC(=O)COc1ccccc1` reads -0.0288.
The result for `Cc1ccc(-c2nc(COC(=O)c3c(C)noc3C)cs2)cc1` reads -0.259; that for `O=C(Cn1nc(Cc2cccnc2)c2ccccc2c1=O)NCC1COc2ccccc2O1` (stereo unspecified), 0.362.
The result for `CCc1ccc2oc(-c3ccc(N)cc3)nc2c1` reads -5.51 (active); that for `COc1ccc(CCNC(=O)c2ccco2)cc1`, 1.58.
As to `CC1=C(C(N)=O)C(c2ccc3c(c2)OCO3)n2nc(-c3cccc(C)c3)nc2N1` (stereo unspecified), the B-score was 0.00602.
`COc1ccccc1Nc1nc(N)nc(CN(C)C2CCCCC2)n1`: the B-score is -0.094.
The result for `CS(=O)(=O)NCc1ccc(C(=O)NCc2ccccc2)cc1` reads 0.452.
As for `Cn1cc(S(=O)(=O)N2CCC(Cc3ccccc3)CC2)c(=O)n(C)c1=O`, the B-score is 0.229.
In the case of `NS(=O)(=O)c1ccc(NS(=O)(=O)/C=C/c2ccccc2)cc1`, the B-score was 0.545.
Consider `COc1ccc2c(Cl)c(-c3nnco3)sc2c1`, for which the B-score is -2.33.
For `COCCOC(=O)C1=C(C)NC(=O)NC1c1ccc(Cl)cc1` (stereo unspecified), the B-score is -0.276.
On to `Cc1ccc(-c2cc(C(F)(F)F)n3nc(C(=O)N4CCCC4)cc3n2)cc1`, for which the B-score is 1.18.
The result for `CCOC(=O)c1c(NC(=O)CSc2nnc(CN3CCOCC3)n2C)sc2c1CCCC2` reads 6.03 (active); that for `CCOC(=O)C1CCc2nc3ccccc3c(=O)n21` (stereo unspecified), -0.327.
As to `Cc1nonc1NC(=O)c1ccccc1Br`, the B-score was -0.0424.
The result for `CC1(C)CC(=O)C=C(NC2CC(C)(C)NC(C)(C)C2)C1` reads -0.998.
Take `COc1ccc(Nc2oc(-c3ccccc3Cl)nc2C#N)cc1`: the B-score was 6.96 (active).
In the case of `CN(C)Cc1c(O)ccc2occ(C(O)c3ccccc3)c12` (stereo unspecified), the B-score is 0.
Consider `CC(C)CNS(=O)(=O)c1ccc(OCC(=O)Nc2ccc3c(c2)OCO3)c(Cl)c1`, for which the B-score is 0.525.
The result for `O=C(O)c1ccc(NC(=O)c2cccs2)cc1` reads 0.0162.
The result for `COc1cc(C(O)c2nc3ccccc3n2C)cc(OC)c1OC` (stereo unspecified) reads -0.575.
Take `COc1ccc(S(=O)(=O)N(C)CC(=O)Nc2ccc3c(c2)OCCO3)cc1OC`: the B-score is 3.86 (active).
Regarding `CCOC(=O)c1c(-c2ccc(C)cc2C)csc1NC(=O)CSc1nnnn1C`, the B-score was 0.507.
The result for `CCOC(=O)C(C)Oc1cccc2c(=O)n(CC(=O)N3CCc4ccccc43)ccc12` (stereo unspecified) reads 0.245; that for `Cc1nn(-c2ccccc2)c(CC(C)(C)C(=O)O)c1C(=O)O`, 0.0788.
The result for `COCCCNC(=O)c1c(F)c(F)c(F)c(F)c1F` reads -0.712.
The result for `CCn1c(=N)c(S(=O)(=O)c2ccc(F)cc2)cc2c(=O)n3ccccc3nc21` reads 4.93 (active); that for `Cc1ccc(-n2ncc3c(N4CCN(c5ccc(F)cc5)CC4)ncnc32)c(C)c1`, -2.95 (active).
In the case of `O=C(Nc1ccc2c(c1)OCCO2)c1ccncc1`, the B-score is -1.34.
The result for `O=C(C1CCN(CC2CCCCC2)CC1)N1CCCC1` reads 0.0452; that for `O=C(Nc1cccc(F)c1)c1ccc(S(=O)(=O)N2CCCC2)cc1`, -0.728.
Regarding `CC(C)C(=O)Nc1cccc(C(=O)Nc2ccc3c(c2)OCO3)c1`, the B-score was -3.26 (active).
Consider `Cn1c(=O)c2c(nc(CN3CCOCC3)n2Cc2ccccc2)n(C)c1=O`, for which the B-score is -0.887.
The result for `CCOc1cccc(C(=O)Nc2cccnc2)c1` reads 0.108; that for `CCCc1nc2ccccc2c(C(=O)OCc2nnc(-c3cc(OC)c(OC)c(OC)c3)o2)c1CC`, 2.19.

Values taken from PubChem BioAssay AID641 (Vanderbilt High Throughput Screening Facility, 2007).
